Laboratory results from PubChem BioAssay AID1851 (National Center for Advancing Translational Sciences (NCATS), 2009).
“And” between values parts separate entries of the source, which are not always exact repeats. Equal values may be shown once. About 2,600 (16%) of roughly 16,000 compounds were called active. Not shown: some 20% with an inconclusive outcome. Calls come from the whole dose curve; as a rule, active = well fitted curve in the direction sought with a large enough effect; inconclusive = small, poorly fitted or top-dose-only effect, or effect the other way; inactive = no such curve, though single readings can be large or run the other way. A selection follows.

Biological target: Cytochrome P450 2D6 (Homo sapiens) (UniProt P10635)
Assay: Cytochrome panel assay with activity outcomes
Conditions: recombinant CYP, pro-luciferin dealkylation, luminescence, p450-cyp2d6; series mostly up to 57.1 µM
% is set by controls: 0 for no effect and ±100 for the full control effect.

Cytochrome P450 2D6 (Homo sapiens), sequence (P10635 whole entry, looked up): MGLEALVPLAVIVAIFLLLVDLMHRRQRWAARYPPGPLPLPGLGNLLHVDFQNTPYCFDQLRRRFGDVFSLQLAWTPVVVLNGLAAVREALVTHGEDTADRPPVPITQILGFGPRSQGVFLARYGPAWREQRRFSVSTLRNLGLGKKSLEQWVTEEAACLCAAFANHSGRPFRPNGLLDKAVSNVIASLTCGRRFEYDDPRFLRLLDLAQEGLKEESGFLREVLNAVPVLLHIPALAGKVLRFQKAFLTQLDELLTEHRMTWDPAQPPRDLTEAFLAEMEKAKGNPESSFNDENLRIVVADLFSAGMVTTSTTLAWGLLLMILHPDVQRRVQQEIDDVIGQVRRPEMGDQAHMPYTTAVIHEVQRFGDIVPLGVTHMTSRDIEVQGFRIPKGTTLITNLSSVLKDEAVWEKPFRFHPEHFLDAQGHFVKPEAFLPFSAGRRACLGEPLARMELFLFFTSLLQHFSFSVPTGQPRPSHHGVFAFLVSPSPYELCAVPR

Structure (SMILES)	AC50	activity, negative = inhibition
CC(=O)Nc1c2c3c(cccc3n(C)c1=O)C(=O)c1ccccc1-2	inactive	–
Cc1ccc(-n2nnnc2Sc2nc([N+](=O)[O-])nn2C)cc1C	inactive	–
COc1ccc(NS(=O)(=O)c2ccc(I)cc2)cc1N1CCN(C)CC1	inactive	–
O=C(O)C1CCCCC1C(=O)Nc1cc(Cl)ccc1Cl (stereo not given)	inactive	–
CCOc1ccc(-c2nnc3ccc(SCC(=O)NCc4ccco4)nn23)cc1	inactive	–
CCNC(=O)C/C(C)=N/NC(=O)C12CC3CC(CC(C3)C1)C2	inactive	–
CCc1noc(C)c1C(=O)Nc1nc(-c2cc(C)ccc2C)c(C)s1	inactive	–
N#Cc1ccc(CN2CCC3(CC2)CCN(C(=O)c2ccncc2)CC3)cc1	6.31 µM (active)	–
CN1CCN(c2ccncc2S(=O)(=O)N2CCN(C)CC2)CC1	–	0.642% [at 11.4 µM] (inactive)
COc1ccc(-n2c(=O)c(-c3cccs3)nc3cncnc32)cc1	inactive	–
COc1ccc(N2C(N)=NC(N)=NC2(C)C)cc1	14.1 µM (active)	–
O=C(Nc1ccccc1)/C(=C\c1ccc2c(c1)OCO2)NC(=O)c1ccco1	15.8 µM (active)	–
CC(C)c1ccc(Cn2ccc3c4c(N)nc(NC5CC5)nc4ccc32)cc1	1 µM (active)	–
Cn1c(CNS(=O)(=O)c2ccc(Cl)cc2)n[nH]c1=S	inactive	–
[O-][N+]1(CC[N+]2([O-])CCCCC2)CCCCC1	–	3.01% [at 11.4 µM] (inactive)
CC(=O)Nc1ccc(S(=O)(=O)N2CCC(N(C)CCC(C)C)CC2)cc1	8.91 µM (active)	–
CC(C)C(=O)NCCn1ccc2ccccc21	inactive	–
CCN(CC)C(=O)C(=O)N/N=C/c1cccc(Br)c1	inactive	–
COc1ccc(N2CC(C(=O)OCC(=O)c3cccc(OC)c3)CC2=O)cc1 (stereo not given)	inactive	–
Cc1cccn2c(/C=N/OCc3ccc(F)cc3)c(-c3ccc(Cl)cc3)nc12	inactive	–
O=C(OCn1nnc2ccccc2c1=O)c1cccnc1	inactive	–
Cc1nc2cnc(N(C)C)nc2n(CCC#N)c1=O	inactive	–
C[C@@H](C1=C(CCN(C)C)Cc2ccccc21)c1ccccn1	12.6 µM (active)	–
C[C@@H]1CN2[C@H](c3ccc(Br)cc3)[C@H](C)CC[C@H]2C(=O)O1	–	-10.6% [at 11.4 µM] (inactive)

Structure (SMILES)	AC50	activity, negative = inhibition
C[C@@H](CN1c2ccccc2Sc2ccccc21)N(C)C	2 µM (active) and 316 nM (active)	–
CCS(=O)(=O)NCCc1cc2ccc(C)cc2[nH]c1=O	inactive	–
O=C(Nc1ccccc1)[C@@]12C[C@@H]1/C(=N/O)c1ccccc1O2	inactive	–
Cn1c2c(c(=O)n(C)c1=O)CN(CCN1CCNCC1)CN2	inactive	–
Cc1cc(C)c(NC(=O)NC(=O)c2ccc(F)cc2)c(C)n1	inactive	–
CCCCCCCCCCCCCCC[C@@H](O)[C@@H](N)CO	7.94 µM (active)	–
COc1ccc(C(=O)N2CC3(CC(c4ccc(Cl)cc4)=NO3)C[C@H]2C(=O)NCC(N)=O)cc1 (stereo not given in full)	inactive	–
c1ccc(C(CCN2CC3CCC(CC3)C2)c2ccccc2)cc1	0.794 µM (active)	–
O=C(O)CC[C@@H](C(=O)O)N1C(=O)c2ccccc2C1=O	inactive	–
N[C@H](C(=O)O)[C@@H]1C[C@@H]1C(=O)O	inactive	–
CCOC(=O)C(C)CC(C)C(=O)N1CCOCCN(C(=O)C(C)CC(C)C(=O)OCC)CCOCC1 (stereo not given)	inactive	–
c1cn(-c2ccnc(-c3ccc4c(c3)OCO4)n2)cn1	3.16 µM (active)	–
CO[C@H]1COC(=O)[C@H](Cc2ccccc2)NC(=O)C/C=C\[C@@H](C)[C@H](OC)COC(=O)C/C=C\[C@@H]1C	–	11.3% [at 11.4 µM] (inactive)
CC[C@H](NC(C)C)[C@H](O)c1ccc(O)c(O)c1	10 µM (active)	–
CC1(C)OC(=O)C(=CNc2cccc(O)c2)C(=O)O1	inactive	–
Cc1cccc(NS(=O)(=O)c2c(C)n[nH]c2C)c1	inactive	–
N[C@H](CCCP(=O)(O)O)C(=O)O	inactive	–
O=C(NCc1ccco1)c1nc2c(nnn2Cc2cccc(Cl)c2)c(=O)[nH]1	inactive	–
O=C1CC[C@H](N2C(=O)c3ccccc3C2=O)C(=O)N1	inactive	–
Cc1ccc(S(=O)(=O)CCCS(=O)(=O)c2ccc(C)cc2)cc1	inactive	–
Cc1ccc(-n2c(SCC(=O)N3CCOCC3)nnc2-c2cccnc2)cc1	inactive	–
C/C(Cl)=C\Cn1c(N2CCCC2)nc2c1c(=O)[nH]c(=O)n2C	inactive	–
Cc1ccc(C(=O)c2ccc(CC(=O)O)n2C)cc1	inactive	–
COc1ccc(CCN2CC34C=CC(O3)C(C(=O)NCc3ccccc3)C4C2=O)cc1OC (stereo not given)	inactive	–

Structure (SMILES)	AC50	activity, negative = inhibition
CN1CCc2[nH]nc(-c3n[nH]c4c3CN(C)CC4)c2C1	–	11.7% [at 11.4 µM] (inactive)
Cc1cc(C)cc(N2C(=O)CC(Sc3nnnn3-c3ccccc3)C2=O)c1 (stereo not given)	inactive	–
COC(=O)N1CCC2(CCCN(C(=O)Nc3ccc(OC)cc3)C2)CC1	inactive	–
COc1cccc(-c2nccc(NCc3cccs3)n2)c1	0.316 µM (active)	–
NCC[C@H](N)C(=O)O	–	6.66% [at 11.4 µM] (inactive)
COC(=O)Nc1nc2ccc(C(=O)c3cccs3)cc2[nH]1	inactive	–
N#Cc1ccc(CN2CCC3(CC2)CCN(S(=O)(=O)c2ccccc2)CC3)cc1	inactive	–
COC(=O)c1ccc(/C=N\NC(=O)c2ccc(C)cc2Cl)cc1	inactive	–
CCCc1cc(=O)oc2c(CN3CCOCC3)c(O)ccc12	2.24 µM (active)	–
CO[C@]1(NC(=O)CSCC#N)C(=O)N2C(C(=O)O)=C(CSc3nnnn3C)CS[C@H]21	inactive	–
CCOC(=O)c1c(C)c(C(=O)N2CCCCCC2)c(C)n1C	11.2 µM (active)	–
Cc1nc(SCC(=O)NCCc2ccc(Cl)cc2)nc(C)c1C	3.55 µM (active)	–
CC(=O)NN1C(=O)/C(=C\c2ccc(C)cc2)SC1=S	inactive	–
COc1ccc2c(c1)c(=O)oc1c(C)c(OCC(=O)N3CCc4ccccc4C3)ccc12	inactive	–
O=C1c2ccccc2C(=O)C1c1ccccc1	inactive	–
CON(C)C(=O)c1nnc2c3ccccc3n(S(=O)(=O)c3ccc(C)cc3)c2n1	–	-3.04% [at 11.4 µM] (inactive) and -5.32% [at 11.4 µM] (inactive)
Cc1ccc(C2/C(=C(/O)c3ccc(Cl)cc3)C(=O)C(=O)N2CC2CCCO2)o1 (stereo not given)	inactive	–
Cc1ccc(COc2ccc(Br)cc2/C=N/O)cc1	17.8 µM (active)	–
O=C(CSc1nnc(CNc2ccccc2)o1)N1CCCc2ccccc21	inactive	–
CCCCOC(=O)CSCC(=O)Nc1cc(C)on1	inactive	–
COC(=O)C(Cc1ccc(OC(=O)c2ccc(C(F)(F)F)cc2)cc1)N1Cc2ccccc2C1=O (stereo not given)	inactive	–
Cc1cc(C)n(C(=O)c2cc3ccccc3c(=O)o2)n1	inactive	–
CCC(=O)O[C@H](CC(=O)O)C[N+](C)(C)C	inactive	–
COC(=O)c1c(NC(=O)Cn2cc([N+](=O)[O-])cn2)sc2c1CCC2	inactive	–

Structure (SMILES)	AC50	activity, negative = inhibition
CCOc1ccc(OCC)c(-c2c(=O)n(OCc3ccc(C(C)(C)C)cc3)c3ccccc3[n+]2[O-])c1	inactive	–
CC(NC(=O)c1ccc(Cl)cc1)c1nnc(SCc2ccc([N+](=O)[O-])cc2)n1C (stereo not given)	inactive	–
COc1ccccc1NC(=O)CSc1nc2ccccc2cc1Cc1ccccc1	inactive	–
Cn1c(=O)[nH]c2ncn(C)c2c1=O	inactive	–
NNC(=O)CNC(c1ccccc1)c1cc(Br)ccc1NC(=O)c1ccccc1Br (stereo not given)	7.94 µM (active)	–
O=C(Nc1nnc(C2CC2)s1)c1ccc(S(=O)(=O)c2ccccc2)cc1	inactive	–
Nc1cc(-c2nn[nH]n2)ccc1F	inactive	–
CCC[C@@H]1C[C@@]1(CCC)C(NC(=O)OCc1ccccc1)c1ccc(-c2ccccc2)cc1 (stereo not given in full)	7.94 µM (active)	–
Cc1ccc(OCC(=O)NNC(=O)c2cc3ccccc3o2)cc1	inactive	–
CCOC(=O)C1CCN(C(=O)c2ccccc2NC(C)=O)CC1	inactive	–
Cc1ccccc1-c1nccc(-n2ccnc2)n1	10 µM (active)	–
O=C(Oc1ccccc1)N1CCC[C@@]2(CCN(c3ncccn3)C2)C1	inactive	–
CCC(C)NS(=O)(=O)c1ccc(NC(=O)CCC2CCCCC2)cc1 (stereo not given)	inactive	–
CC(=O)Nc1ccc(C#Cc2ccc(NC(C)=O)cc2)cc1	inactive	–
O=C(ON=C1CCN(S(=O)(=O)c2ccccc2)CC1)c1ccccc1	inactive	–
COCCn1c(=O)c(-c2cccs2)nc2cnc(OC)nc21	inactive	–
Cc1ccc(-c2ccc(=O)n(CC(=O)NCCN(C)C)n2)cc1	inactive	–
CCN1CCN(C(=O)CCc2nc3ccccc3c(=O)[nH]2)CC1	inactive	–
NC(N)=[N+]1CCc2ccccc2C1	inactive	–
CN(C)CCOC(=O)COc1ccc(Cl)cc1	inactive	–
Cc1ccccc1C(=O)NNC(=O)c1ccc(F)cc1	inactive	–
N#CC(C#N)=C(N)/C(C#N)=C/c1ccc(O)cc1	inactive	–
O=C(NCCCN1CCc2ccccc2C1)C1CCN(S(=O)(=O)N2CCCC2)CC1	7.94 µM (active)	–
